{
  "source": "the supplement of paper PMC9950053",
  "note": "Where a name gives a salt, the structure may show the parent alone.",
  "data": [
    {"system": "Danio rerio larvae (5 dpf)", "experiment": "1-h baseline activity (% time moving, periods 1-6) minus DMSO control (percentage points); higher = more locomotor activity than DMSO larvae", "conditions": "10 µM; exposure time: 3 h pre-incubation + 3 h imaging", "method": "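Wild-type 5 dpf zebrafish larvae (n=48 per drug, 96-well plates, 28.5 °C) were exposed to Tocris FDA-approved library compounds at 10 µM (0.1% DMSO) for 3 h before and 3 h during imaging. Images were taken every 6 s during visual (moving coloured lines) and acoustic stimuli, and larvae were tracked with the DeepLabCut-based Z-LaP Tracker. Each behavioural measure is the treated-group mean minus the DMSO vehicle control mean (n=844), in percentage points. This mapping covers compounds with 4-character plate codes.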", "values": [
      {"smiles": "Cn1nnc2c(C(N)=O)ncn2c1=O", "note": "[Temozolomide]", "1-h baseline activity": 5.97},
      {"smiles": "Cc1ccccc1C(=O)Nc1ccc(C(=O)N2CCCC(O)c3cc(Cl)ccc32)c(C)c1", "note": "(stereo not given) [Tolvaptan]", "1-h baseline activity": 0.214},
      {"smiles": "COc1ccc(-c2ccc3cc(C(=O)O)ccc3c2)cc1C12CC3CC(CC(C3)C1)C2", "note": "[Adapalene]", "1-h baseline activity": -1.21},
      {"smiles": "CCCc1nc(C(C)(C)O)c(C(=O)O)n1Cc1ccc(-c2ccccc2-c2nnn[nH]2)cc1", "note": "[Olmesartan]", "1-h baseline activity": 10.4},
      {"smiles": "COc1cccc2c1C(=O)c1c(O)c3c(c(O)c1C2=O)C[C@@](O)(C(=O)CO)C[C@@H]3O[C@H]1C[C@H](N)[C@H](O)[C@H](C)O1", "note": "[Doxorubicin hydrochloride]", "1-h baseline activity": -7.23},
      {"smiles": "CCN(CC)CCNC(=O)c1c(C)[nH]c(/C=C2\\C(=O)Nc3ccc(F)cc32)c1C", "note": "[Sunitinib malate]", "1-h baseline activity": -14},
      {"smiles": "CCOC(=O)C1=C(C)NC(C)=C(C(=O)OC)C1c1cccc(Cl)c1Cl", "note": "(stereo not given) [Felodipine]", "1-h baseline activity": -15.3},
      {"smiles": "CC(C)N(CCCCOCC(=O)NS(C)(=O)=O)c1cnc(-c2ccccc2)c(-c2ccccc2)n1", "note": "[Selexipag]", "1-h baseline activity": 1.65},
      {"smiles": "C#C[C@]1(O)CC[C@H]2[C@@H]3CCC4=CC(=O)CC[C@@H]4[C@H]3CC[C@@]21CC", "note": "[Levonorgestrel]", "1-h baseline activity": -8.79},
      {"smiles": "Nc1nc2c(ncn2COCCO)c(=O)[nH]1", "note": "[Acyclovir]", "1-h baseline activity": -2.63},
      {"smiles": "CNC(=O)c1ccccc1Sc1ccc2c(/C=C/c3ccccn3)n[nH]c2c1", "note": "[Axitinib]", "1-h baseline activity": -3.55},
      {"smiles": "Clc1ccccc1C(c1ccccc1)(c1ccccc1)n1ccnc1", "note": "[Clotrimazole]", "1-h baseline activity": -22.9},
      {"smiles": "COc1ccccc1OCCNCC(O)COc1cccc2[nH]c3ccccc3c12", "note": "(stereo not given) [Carvedilol]", "1-h baseline activity": -12.4},
      {"smiles": "Nc1ncn([C@H]2C[C@H](O)[C@@H](CO)O2)c(=O)n1", "note": "[Decitabine]", "1-h baseline activity": 1.07},
      {"smiles": "CN(C)CCC[C@@]1(c2ccc(F)cc2)OCc2cc(C#N)ccc21", "note": "[Escitalopram oxalate]", "1-h baseline activity": -24.4},
      {"smiles": "CCCCc1nc(Cl)c(CO)n1Cc1ccc(-c2ccccc2-c2nnn[nH]2)cc1", "note": "[Losartan potassium]", "1-h baseline activity": 10.3},
      {"smiles": "NS(=O)(=O)Cc1noc2ccccc12", "note": "[Zonisamide]", "1-h baseline activity": 2.49},
      {"smiles": "CN1CCC[C@@H]1CCO[C@](C)(c1ccccc1)c1ccc(Cl)cc1", "note": "[Clemastine fumarate]", "1-h baseline activity": 1.06},
      {"smiles": "CC(C)(C(=O)c1cccnc1)c1cccnc1", "note": "[Metyrapone]", "1-h baseline activity": -9.17},
      {"smiles": "Nc1nc(NC2CC2)c2ncn([C@H]3C=C[C@@H](CO)C3)c2n1", "note": "[Abacavir hemisulfate]", "1-h baseline activity": 6.96},
      {"smiles": "CCCCC(=O)N(Cc1ccc(-c2ccccc2-c2nnn[nH]2)cc1)[C@H](C(=O)O)C(C)C", "note": "[Valsartan]", "1-h baseline activity": 3.3},
      {"smiles": "Cc1cccc(C)c1OCC(C)N", "note": "(stereo not given) [Mexiletine hydrochloride]", "1-h baseline activity": 3.37},
      {"smiles": "CC1=Nc2ccc(Cl)cc2S(=O)(=O)N1", "note": "[Diazoxide]", "1-h baseline activity": 7.2},
      {"smiles": "COc1cc(Nc2c(C#N)cnc3cc(OCCCN4CCN(C)CC4)c(OC)cc23)c(Cl)cc1Cl", "note": "[Bosutinib]", "1-h baseline activity": -17.1},
      {"smiles": "CCOc1nc2cccc(C(=O)O)c2n1Cc1ccc(-c2ccccc2-c2nnn[nH]2)cc1", "note": "[Candesartan]", "1-h baseline activity": 2.98},
      {"smiles": "CCOc1ccccc1OCCN[C@H](C)Cc1ccc(OC)c(S(N)(=O)=O)c1", "note": "[Tamsulosin hydrochloride]", "1-h baseline activity": 3.66},
      {"smiles": "CCOc1nc2cccc(C(=O)O)c2n1Cc1ccc(-c2ccccc2-c2noc(=O)[nH]2)cc1", "note": "[Azilsartan]", "1-h baseline activity": 1.25},
      {"smiles": "O=C1CCc2cc(OCCCCc3nnnn3C3CCCCC3)ccc2N1", "note": "[Cilostazol]", "1-h baseline activity": 10},
      {"smiles": "COC(=O)C1=C(C)NC(C)=C(C(=O)OC(C)C)C1c1cccc2nonc12", "note": "(stereo not given) [Isradipine]", "1-h baseline activity": -3.08},
      {"smiles": "CC1(C)O[C@@H]2[C@@H](CO[C@@]3(COS(N)(=O)=O)OC(C)(C)O[C@@H]23)O1", "note": "[Topiramate]", "1-h baseline activity": 9.54},
      {"smiles": "Brc1c(NC2=NCCN2)ccc2nccnc12", "1-h baseline activity": -17.8},
      {"smiles": "CC(c1cc2ccccc2s1)N(O)C(N)=O", "note": "(stereo not given) [Zileuton]", "1-h baseline activity": -1.65},
      {"smiles": "Nc1ncn([C@@H]2O[C@H](CO)[C@@H](O)[C@H]2O)c(=O)n1", "note": "[5-Azacytidine]", "1-h baseline activity": 2.7},
      {"smiles": "COc1c(C)c2c(c(O)c1C/C=C(\\C)CCC(=O)OCCN1CCOCC1)C(=O)OC2", "note": "[Mycophenolate mofetil]", "1-h baseline activity": -3.96},
      {"smiles": "CC(=O)O[C@]1(C(C)=O)CC[C@H]2[C@@H]3C=C(C)C4=CC(=O)CC[C@]4(C)[C@H]3CC[C@@]21C", "note": "[Megestrol Acetate]", "1-h baseline activity": -13.7},
      {"smiles": "Cc1nnc(C(C)C)n1C1C[C@H]2CC[C@@H](C1)N2CC[C@H](NC(=O)C1CCC(F)(F)CC1)c1ccccc1", "note": "(stereo in doubt) [Maraviroc]", "1-h baseline activity": -3.33},
      {"smiles": "CN1CC(=O)N2[C@H](c3ccc4c(c3)OCO4)c3[nH]c4ccccc4c3C[C@@H]2C1=O", "note": "[Tadalafil]", "1-h baseline activity": 10.9},
      {"smiles": "CC1CNc2c(cccc2S(=O)(=O)N[C@@H](CCCNC(=N)N)C(=O)N2CC[C@@H](C)C[C@@H]2C(=O)O)C1", "note": "(stereo not given in full) [Argatroban]", "1-h baseline activity": 3.52},
      {"smiles": "CCC(=O)O[C@]1(C(=O)SCF)[C@H](C)C[C@H]2[C@@H]3C[C@H](F)C4=CC(=O)C=C[C@]4(C)[C@@]3(F)[C@@H](O)C[C@@]21C", "note": "[Fluticasone propionate]", "1-h baseline activity": 6.52},
      {"smiles": "CC(C)C(=O)Nc1ccc([N+](=O)[O-])c(C(F)(F)F)c1", "note": "[Flutamide]", "1-h baseline activity": -9.78}
    ]}
  ]
}
